{"source": "PubChem BioAssay AID1851", "about": "(National Center for Advancing Translational Sciences (NCATS), 2009)", "note": "About 4,000 (25%) of roughly 16,000 compounds were called active. Not shown: some 26% with an inconclusive outcome. Only a sample is shown. Values without a mark were called inactive. The call rests on the fitted dose curve; in most records, active means well fitted curve in the direction sought with a large enough effect; inconclusive means small, poorly fitted or top-dose-only effect, or effect the other way; inactive means no such curve, though single readings can be large or run the other way. On the % scale 0 is the no-effect control and ±100 the full control effect.", "data": [{"biological_target": "Cytochrome P450 2C9 (Homo sapiens) (UniProt P11712)", "sequence (P11712 whole entry, looked up)": "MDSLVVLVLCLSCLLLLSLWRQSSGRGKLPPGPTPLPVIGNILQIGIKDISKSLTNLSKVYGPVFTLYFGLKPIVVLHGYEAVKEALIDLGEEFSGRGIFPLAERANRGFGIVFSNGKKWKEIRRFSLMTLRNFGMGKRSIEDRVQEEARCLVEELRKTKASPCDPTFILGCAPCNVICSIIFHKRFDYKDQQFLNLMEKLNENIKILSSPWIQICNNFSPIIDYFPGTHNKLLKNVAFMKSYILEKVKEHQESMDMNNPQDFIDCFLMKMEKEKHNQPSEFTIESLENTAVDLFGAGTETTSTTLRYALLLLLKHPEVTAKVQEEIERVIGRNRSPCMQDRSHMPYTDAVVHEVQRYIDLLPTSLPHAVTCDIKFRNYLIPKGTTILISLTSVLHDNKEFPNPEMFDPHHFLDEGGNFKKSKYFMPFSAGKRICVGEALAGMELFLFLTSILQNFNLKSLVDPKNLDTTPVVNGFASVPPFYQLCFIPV", "experiment": "Cytochrome panel assay with activity outcomes", "details": "recombinant CYP, pro-luciferin dealkylation, luminescence, p450-cyp2c9; series mostly up to 57.1 µM; activity, negative = inhibition: at the top concentration", "values": [{"smiles": "O=C(c1cnccn1)N1CCC2(CCCN(C(c3ccccc3)c3ccccc3)C2)CC1", "AC50": "12.6 µM (active)"}, {"smiles": "O=C(Oc1ccccc1)N1CCC[C@@]2(CCN(c3ccncc3)C2)C1", "AC50": "10 µM (active)"}, {"smiles": "CC(=O)O[C@H]1C2=CO[C@H](C)[C@H]3[C@H]4C5=C([C@H](O)[C@H]6O[C@@H]6C5=O)[C@H](O[C@H]4C)[C@@]23C(=O)[C@H]2O[C@@H]21", "activity, negative = inhibition": "19.9% [at 11.4 µM]"}, {"smiles": "COC(=O)c1ccccc1N/C=C1\\CCc2c(c(C)nn2-c2ccccn2)C1=O", "AC50": "14.1 µM (active)"}, {"smiles": "c1ccc2c(-n3ccnc3)nc(-c3ccoc3)nc2c1", "activity, negative = inhibition": "-6.66% [at 2.29 µM]"}, {"smiles": "Cc1cccc(OCCn2c(S(=O)(=O)O)nc3ccccc32)c1", "AC50": "5.62 µM (active)"}, {"smiles": "CCCOc1ccccc1C1CC(=O)NC(C)=C1C(=O)OCC(C)C", "note": "(stereo not given)", "AC50": "1.12 µM (active)"}, {"smiles": "COc1cccc(NC(=O)COC(=O)c2nc3nccc(C)n3n2)c1", "activity, negative = inhibition": "-20%"}, {"smiles": "COc1ccc(NC(=O)N2CCC3(CC2)CCN(C(=O)c2csnn2)CC3)cc1", "activity, negative = inhibition": "-5.5%"}, {"smiles": "CCOC(=O)c1ccc(NC(=O)CC2NCCNC2=O)cc1", "note": "(stereo not given)", "activity, negative = inhibition": "25.5%"}, {"smiles": "O=C(Nc1ccnc(-c2cccnc2)n1)c1cccc(Cl)c1Cl", "AC50": "3.98 µM (active)"}, {"smiles": "C/C(=N\\NC(=S)Nc1cccc(C)c1)c1ccccc1", "AC50": "6.31 µM (active)"}, {"smiles": "O=C(O)c1nnsc1-c1csnn1", "activity, negative = inhibition": "-13.9% [at 11.4 µM]"}, {"smiles": "Cc1cc(OCCNCCO)cc(C)c1Cl", "activity, negative = inhibition": "-7.03%"}, {"smiles": "CCCn1cnc2c1c(=O)n(CCCCC(C)=O)c(=O)n2C", "activity, negative = inhibition": "4.22%"}, {"smiles": "CN1CCN(c2nc3c(c(=O)n(C)c(=O)n3C)n2C)CC1", "activity, negative = inhibition": "0.789% [at 11.4 µM]"}, {"smiles": "Clc1ccc(-c2nnc(-c3cccc4ccccc34)o2)cc1Cl", "activity, negative = inhibition": "24% [at 11.4 µM]"}, {"smiles": "Cc1nc2ccc3nc(NC(=O)c4ccc(S(=O)(=O)N5CCOCC5)cc4)sc3c2s1", "activity, negative = inhibition": "-18.4%"}, {"smiles": "O=C(Nc1nnc(COc2ccc(Cl)cc2)s1)c1ccc([N+](=O)[O-])cc1", "activity, negative = inhibition": "8.46%"}, {"smiles": "CCN1C(=O)[C@H]2[C@H]3[C@H](O)[C@H](O)C/C(=N/OC[C@@H](O)COCc4ccco4)[C@H]3CC[C@@H]2C1=O", "activity, negative = inhibition": "1.57% [at 11.4 µM]"}, {"smiles": "O=C(O)c1cc(-c2ccc3cc4c(cc3c2)OCO4)nc2ccccc12", "activity, negative = inhibition": "-17.1% [at 11.4 µM]"}, {"smiles": "CCOC(=O)C1CCCN(C(=O)/C=C/c2cccc([N+](=O)[O-])c2)C1", "note": "(stereo not given)", "activity, negative = inhibition": "6.66%"}, {"smiles": "CC(C)C(O)(C(C)C)C(C)C", "activity, negative = inhibition": "-0.763% [at 11.4 µM]"}, {"smiles": "Cc1ccccc1CNc1ncnc2c1ncn2[C@@H]1O[C@@H](CO)[C@H](O)[C@@H]1O", "activity, negative = inhibition": "5.73%"}, {"smiles": "Cc1cnc(CNc2ncncc2-c2ccccc2C)cn1", "activity, negative = inhibition": "3.37% [at 2.29 µM]"}]}]}
